Screening data: PubChem, several laboratories
Most compounds without a hit are left out; they make up all but 3.4% or so of the library.
hgDAF12 agonist: hgDAF-12 agonism, primary luciferase screen; 1.8% of 370,000 active; HEK293 GAL4-hgDAF12 UAS-luciferase reporter, agonist luminescence; normalized to butyrate control; activation, % at 6.8 µM;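 active = activation above a cutoff set at the mean of all screened compounds plus 3 SD, cut at about 10% in these data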;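 note: 0% = DMSO wells and 100% = sodium butyrate wells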
APP 5'UTR act: activates APP 5'UTR luciferase reporter | SH-SY5Y APP 5'UTR luciferase reporter, luminescence; zero percent = DMSO vehicle wells | activation, % at 2 µM | 1% of 190,000 active;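 active = activation above a set limit, based on mean plus 3 SD of controls, cut at about 140% in these data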
ssDAF12 agonist: S. stercoralis DAF-12 activation, primary screen. HEK293 ssDAF-12/GRIP1 lit1-tk-luc reporter, luminescence; % of 3 µM dafachronic acid response. activation, % at 6.8 µM. 1% of 370,000 active;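 active = activation above the mean over all tested compounds plus 3 SD, cut at about 0.9% in these data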;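 note: 0% = DMSO-only wells and 100% = 3 µM delta7-dafachronic acid wells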
hcDAF12 agonist: H. contortus DAF-12 activation, primary screen. HEK293 hcDAF-12 lit1-tk-luc reporter, luminescence; 0% DMSO, 100% Δ7-dafachronic acid. activation, % at 6.8 µM. 1.4% of 370,000 active;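 active = activation above the mean of all tested compounds plus 3 SD, cut at about 5.5% in these data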;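 note: 100% = response to 3 µM Δ7-dafachronic acid high control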
NF-kB expr up: NF-kB expression increase, human neuronal cells; fold change at 12.5 µM; AID 1239; NF-kB reporter expression; hits give high values; 1.6% of 190,000 active; in the data active = fold change above about 3.3
LXR ag: counter-screen for hcDAF-12 agonists: agonists of human LXR-beta; shares compounds with hcDAF12 agonist; HEK293 Gal4-LXR tk-luc reporter, luminescence, 24 h; normalized: DMSO 0%, positive control 100%; activation, % at 6.8 µM; 3,400 tested, under 10 active; AID 743027;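 active = mean percent activation of the reporter above a cutoff set as the average over tested compounds plus their standard deviation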
Target sequence (P55055 whole entry, looked up, the tested form may be a part): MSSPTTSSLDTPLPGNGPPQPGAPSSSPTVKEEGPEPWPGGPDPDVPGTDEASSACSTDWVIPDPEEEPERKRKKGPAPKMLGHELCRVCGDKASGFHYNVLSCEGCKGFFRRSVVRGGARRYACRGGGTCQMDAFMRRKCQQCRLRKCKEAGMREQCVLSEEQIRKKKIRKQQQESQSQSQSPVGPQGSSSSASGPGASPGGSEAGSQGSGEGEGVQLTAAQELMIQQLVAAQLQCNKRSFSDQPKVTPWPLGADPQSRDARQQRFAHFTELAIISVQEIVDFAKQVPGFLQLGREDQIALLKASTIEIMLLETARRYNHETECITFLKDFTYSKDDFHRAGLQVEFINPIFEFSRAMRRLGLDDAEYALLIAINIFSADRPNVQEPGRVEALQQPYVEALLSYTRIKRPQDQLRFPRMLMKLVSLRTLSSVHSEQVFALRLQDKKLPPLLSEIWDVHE
hcDAF12 ag: hcDAF-12 agonism, confirmation assay. activation, % at 6.8 µM. 61% of 3,400 active. shares compounds with hcDAF12 agonist. AID 743032. HEK293 hcDAF-12 lit1-tk-luc reporter, luminescence; % of Δ7-dafachronic acid response;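 active = mean activation across triplicate tests above the threshold derived from the earlier primary screen, cut at about 5.5% in these data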;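 note: 0% = DMSO only wells and 100% = 3 µM Δ7-dafachronic acid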
* = called active by the depositor; nt = no result shown.

SMILES | hgDAF12 agonist | APP 5'UTR act | ssDAF12 agonist | hcDAF12 agonist | NF-kB expr up | LXR ag | hcDAF12 ag
CCCCN1CCS(=O)(=O)N(Cc2cn(Cc3cccc(Cl)c3)nn2)C(C(=O)OC)C1 (configuration not stated) | -0.2 | nt | -1.0 | -1.7 | nt | nt | nt
CCOP(=O)(OCC)C(NC(=O)Nc1ccc(C)cc1)C(N)=O (configuration not stated) | 1.8 | nt | -1.4 | -1.5 | nt | nt | nt
COC(=O)c1ccc(NC(=S)Nc2ccccc2)cc1 | 1.0 | -3.4 | -1.3 | 1.2 | 1.42 | nt | nt
CN(C)Cc1cn(-c2cccc(-c3noc4c3C(=O)N(CC(=O)N3CCOCC3)CC4)c2)nn1 | -2.7 | nt | -1.1 | 0.8 | nt | nt | nt
COc1ccc(-c2cc3ccccc3c(=O)o2)cc1 | 25.3* | nt | 2.2* | 12.2* | nt | 2.2 | 11.0*
Cc1cc(C)c2nc(/N=C(\N)NC(=O)c3ccccc3)nc(C)c2c1 | 4.9 | nt | -0.2 | 6.9* | nt | -0.3 | 1.9
O=C(Nc1ccccc1)Nc1ccc(F)c([N+](=O)[O-])c1 | 3.1 | 18.1 | -1.7 | -2.5 | 0.97 | nt | nt
NC(=O)c1ccc(CSc2nc3ccccc3s2)cc1 | 7.9 | nt | 0.6 | 8.1* | nt | 0.3 | 4.0
CCc1ccc(CCNC(=O)OC2CCC23CCC(c2ccccc2)CC3)cc1 (configuration not stated) | 2.1 | nt | -0.5 | -1.3 | nt | nt | nt
CSCCC(NC(=O)c1ccc(Cl)cc1)C(=O)OCC(=O)Nc1cc(Cl)ccc1C#N (configuration not stated) | 0.9 | 6.8 | 0.3 | 7.5* | 0.88 | -0.3 | 3.3
COC(=O)c1cc(-c2cc3ccccc3s2)c(=O)n2c1CCC2 | 2.5 | nt | -0.4 | 3.4 | nt | nt | nt
COc1ccc(-c2cc3nc(C)cc(-c4ccc(OC)cc4)n3n2)cc1 | 1.5 | nt | 0.0 | 1.1 | nt | nt | nt
O=C(CCc1ccccc1)N[C@H]1[C@@H](O)CCC[C@]12C(=O)N(Cc1ccccc1)c1ccccc12 | -0.1 | nt | 0.6 | -1.4 | nt | nt | nt
N/C(=N\OC(=O)c1cccc2ccccc12)c1ccc(Br)cc1 | -1.5 | 15.7 | 2.2* | 8.9* | 1.45 | -0.2 | 4.0
Clc1ccc(Nc2nc(-c3cccnc3)cs2)cc1 | 11.8* | 47.2 | 1.9* | 9.3* | 1.88 | 0.6 | 10.9*
CCn1c(=N)n(CC(=O)c2ccc(Cl)c(Cl)c2)c2ccccc21 | 7.5 | nt | 0.7 | 9.5* | nt | 0.6 | 5.8*
CCCCCCCCN1CCS(=O)(=O)N(Cc2ccc(F)cc2)C(C(=O)OC)C1 (configuration not stated) | 0.9 | nt | -1.7 | -2.5 | nt | nt | nt
Cc1ccc(C2CCC3(CCC(=O)N3CCOC(=O)Nc3ccc(Br)cc3)CC2)cc1 (configuration not stated) | 1.4 | nt | -0.8 | -0.7 | nt | nt | nt
CC1=NN(C(=O)c2nn(C)cc2Br)C(O)(C(F)(F)F)C1 (configuration not stated) | 10.3 | 19.4 | -0.5 | 8.9* | 1.26 | -0.3 | 0.2
CCOC(=O)[C@H]1[C@H]2COc3ccc(OC)cc3[C@@H]2N2C(=O)CN(Cc3ccco3)C(=O)[C@@]12C | -1.8 | nt | -0.9 | -0.5 | nt | nt | nt
Cc1nn(-c2nc3ccccc3s2)c(N)c1Sc1ccc(F)cc1 | 7.2 | 32.0 | 0.8 | 6.6* | 1.25 | 0.8 | 13.8*
CCCCCn1nnnc1C1(C)CCCC(=O)N1Cc1ccco1 (configuration not stated) | 1.9 | nt | -0.7 | -0.3 | nt | nt | nt
O=C(Nc1ccccc1)Nc1nc(-c2ccccc2)cs1 | -2.4 | nt | -1.9 | -3.5 | nt | nt | nt
Clc1ccccc1-c1nc2ccccc2[nH]1 | 8.0 | nt | -0.4 | 1.5 | nt | nt | nt
O=c1[nH]c(=O)n([C@H]2C[C@H](O)[C@@H](CO)O2)cc1Br | 37.5* | nt | -0.9 | 8.8* | nt | -0.1 | 12.0*
O=C(Cc1cccc(F)c1)Nc1ccc2c(c1)CCC2 | 3.8 | nt | -0.9 | -0.6 | nt | nt | nt
COc1ccc(NC(=O)c2oc3ccccc3c2C)cn1 | 6.7 | nt | 1.1* | 11.3* | nt | 0.5 | 9.8*
Cc1cc(N)n(-c2nc3ccccc3s2)n1 | 11.4* | 113.2 | 1.9* | 7.8* | 4.53* | 1.2 | 9.6*
C/C(=C\C(=S)Nc1ccccc1)Nc1ccc2ccccc2c1 | 3.0 | 12.5 | 0.1 | 6.9* | 1.4 | 0.5 | 5.3
